The text below walks through data of PubChem BioAssay (Tox21).

Values without a mark were called inactive. Records with an inconclusive call do not appear. The source made the active and inactive calls. Unless noted, calls come from the whole dose curve; as a rule, active = well fitted curve in the direction sought with a large enough effect in the repeat runs; inconclusive = weak or mixed curves; inactive = no such curve, though single readings can be large; an effect the other way counts as inactive or inconclusive.

Experiment [1] is described as follows: qHTS assay to identify small molecule agonists of the sonic hedgehog signaling (Shh) pathway (AID 1259368; calls by dose curve;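 note: NIH/3T3-derived 3T3Gli1-Luc cells carrying a stable Gli1-driven firefly luciferase reporter; series mostly up to about 92 µM; nearly all actives have a fitted effect of over 15% in size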). The essentials: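 3T3Gli1-Luc (NIH/3T3 clone, stable Gli1-Luc); 4 hr pre-incubation, then cpd in DMSO 24 hr, 37 C/5% CO2; luciferase reagent 30 min RT; luminescence.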
On the technique in general: In qHTS, concentration-response curves come from the screen itself.

Experiment [2] is described as follows: qHTS assay to identify small molecule antagonists of the sonic hedgehog signaling (Shh) pathway (AID 1259369; calls by dose curve; note: nearly all actives have a fitted effect of over 45% in size; note: potency is the fitted concentration of half-maximal effect). The essentials: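 3T3Gli1-Luc, conditioned-medium-stimulated, 24hr cpd, 37C/5% CO2; Gli1-driven firefly Luc luminescence after 30min RT with luciferase reagent. Cells plated 4hr before cpd.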
Experiment [3] has as its target Estrogen receptor beta (Homo sapiens) (UniProt Q92731). Description: qHTS assay to identify small molecule agonists of the estrogen receptor beta (ER-beta) signaling pathway (AID 1259377; active = well fitted activation curve with a large enough effect in the signal ratio in the repeat runs, not every such curve was filed as active; the % refers to the signal ratio). The essentials:
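HEK293T ER-beta-UAS-bla; 2% charcoal-stripped FBS; cells pre-incubated 6 hr, compound 16 hr, 37C/5% CO2; LiveBLAzer B/G FRET substrate 2 h RT; fluorescence intensity read.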

For experiment [4] the target is unchanged. Briefly: qHTS assay to identify small molecule antagonists of the estrogen receptor beta (ER-beta) signaling pathway (AID 1259378; active = well fitted inhibition curve with a large enough effect in the signal ratio in the repeat runs, not every such curve was filed as active; the % refers to the signal ratio). The essentials: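 ER-beta-UAS-bla HEK293T (GripTite) cells in 2% charcoal-stripped FBS medium were preincubated 6 hr at 37C, dosed with compound, then stimulated with 1 nM E2 (final) for 16 hr; beta-lactamase reporter read by B/G FRET fluorescence after 2 hr substrate loading.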

A short description of experiment [5]: qHTS assay to identify small molecule agonists of the androgen receptor (AR) signaling pathway in the presence of an antagonist - cell viability counter screen (AID 1259379).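 Note: MDA-kb2 human breast cancer cells carrying an MMTV luciferase reporter; series mostly up to about 92 µM; nearly all actives have a fitted effect of over 25% in size.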 In short, it runs like this: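 Cells: MDA-kb2 (MMTV-luc, AR and GR elements), 3,000/well, 5 hr settle. Added: nilutamide 3.0uM final, then compounds (15 conc.). Incubation: 16 hr, 37C, no CO2. Read-out: CellTiter-Fluor, 1 hr, fluorescence.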

Experiment [6] in a line: qHTS assay to identify small molecule agonists of the estrogen receptor beta (ER-beta) signaling pathway - cell viability counter screen (AID 1259380). Note: nearly all actives have a fitted effect of over 30% in size. The essentials:
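HEK293T ER-beta-UAS-bla; 2% CS-FBS; 6 hr pre-plate, 16 hr cpd at 37C/5% CO2; LiveBLAzer read first, then CellTiter-Glo 30 min RT, luminescence.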

Experiment [7] can be described thus: qHTS assay to identify small molecule antagonists of the estrogen receptor beta (ER-beta) signaling pathway - cell viability counter screen (AID 1259382). Note: series mostly up to about 92 µM; nearly all actives have a fitted effect of over 55% in size. In short, it runs like this:
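Cells: ER-beta-UAS-bla HEK293T, 2,000/well, 2% CS-FBS, 6 hr settle. Cpd + E2 (1nM final), 16 hr, 37C/5% CO2. Bla FRET substrate 2 hr RT, then CellTiter-Glo 30 min RT, luminescence.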

For experiment [8], the target named is Estrogen receptor (Homo sapiens) (UniProt P03372). Briefly: qHTS assay to identify small molecule agonists of the estrogen receptor alpha (ER-alpha) signaling pathway in the presence of an antagonist (AID 1259383; calls by dose curve; note: top concentration of the series differs between compounds; nearly all actives have a fitted effect of over 15% in size). In short, it runs like this:
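VM7Luc4E2, endog. ER-alpha + 4×ERE-luc; charcoal-stripped FBS, phenol red-free, 5 d; 24hr plating; +10.0nM ICI-182,780 (final); cpds 15 conc, 22hr, 37C/5% CO2; ONE-Glo luminescence.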

The nature of experiment [9]: qHTS assay to identify small molecule agonists or antagonists of the thyroid stimulating hormone receptor (TSHR) signaling pathway - wild type cell line counter screen (AID 1259384; calls by dose curve). The essentials: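 Wild-type HEK293 cells were plated 18 h at 37 C/5% CO2, pin-dosed with compound plus Ro20-1724 medium, held 30 min at room temperature, then given cAMP-d2 and anti-cAMP-cryptate; fluorescence was read after 1 h. Fifteen concentrations, triplicate.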

Experiment [10] addresses Thyrotropin receptor (Homo sapiens) (UniProt P16473). Description: qHTS assay to identify small molecule antagonists of the thyroid stimulating hormone receptor (TSHR) signaling pathway (AID 1259385; calls by dose curve; note: nearly all actives have a fitted effect of over 20% in size). In short, it runs like this: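 TSHR-HEK293 cells were plated and held 18 h at 37C/5% CO2, then given compound plus Ro20-1724 and stimulated with TSH at 1.5 ng/mL final. After 30 min at room temperature, cAMP was detected with cAMP-d2/anti-cAMP-cryptate (1 h) by fluorescence.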

Experiment [11] in a line: qHTS assay to identify small molecule agonists of the estrogen receptor alpha (ER-alpha) signaling pathway in the presence of an antagonist - cell viability counter screen (AID 1259386).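 Note: series mostly up to about 92 µM; cells exposed to compounds for 22 h at 37 °C before the viability read; nearly all actives have a fitted effect of over 30% in size.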 The essentials: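 VM7Luc4E2, stripped-serum pre-culture 5 d; 24hr plating; +ICI-182,780 10.0nM final; cpds 15 conc, 22hr, 37C/5% CO2; CellTiter-Fluor added at 21hr, fluorescence 1hr later.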

Experiment [12] deals with Progesterone receptor (Homo sapiens) (UniProt P06401). Briefly: qHTS assay to identify small molecule agonists of the progesterone receptor (PR) signaling pathway (AID 1346784; calls by dose curve; note: nearly all actives have a fitted effect of over 30% in size). In short, it runs like this:
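Beta-lactamase reporter read-out: after 16 hr compound treatment at 37C and a further 2 hr at room temperature with LiveBLAzer B/G FRET substrate, fluorescence was measured in PR-UAS-bla HEK 293T cells grown in 2% charcoal-stripped serum.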

Experiment [13] has the same target. Description: qHTS assay to identify small molecule antagonists of the progesterone receptor (PR) signaling pathway (AID 1346795; active = well fitted inhibition curve with a large enough effect in the signal ratio in the repeat runs, not every such curve was filed as active; the % refers to the signal ratio). The essentials:
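Read-out is fluorescence from the LiveBLAzer B/G FRET substrate, cleaved by a UAS-controlled beta-lactamase in PR-UAS-bla HEK293T cells after 16 hr exposure to compound plus 1 nM promegestone (final), followed by 2 hr at room temperature.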

Experiment [14] can be described thus: qHTS assay to identify small molecule antagonists of the progesterone receptor (PR) signaling pathway - cell viability counter screen (AID 1346798). Note: series mostly up to about 92 µM; nearly all actives have a fitted effect of over 50% in size. The essentials: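 HEK293T PR-UAS-bla, 2% charcoal-stripped FBS; 4 hr pre-plate; cpd + R5020, 16 h 37C; LiveBLAzer read first; then CellTiter-Glo 30 min RT, luminescence.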
Experiment [15] can be described thus: qHTS assay to identify small molecule antagonists of the TGF-beta/Smad signaling pathway - cell viability counter screen (AID 1346824). Note: nearly all actives have a fitted effect of over 50% in size. In short, it runs like this: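 SBE-bla HEK 293T cells were plated overnight at 37 C, then given compounds in DMSO plus TGF-beta1 (added as 0.25 ng/mL solution) for 5 hr. After the bla read, CellTiter-Glo was added to the same wells and luminescence read after 30 min at room temperature.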

Experiment [16] can be described thus: qHTS assay to identify small molecule agonists of the TGF-beta/Smad signaling pathway - cell viability counter screen (AID 1346829). Note: nearly all actives have a fitted effect of over 45% in size. Note: potency is the fitted concentration of half-maximal effect. In short, it runs like this:
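In parallel with the Smad reporter read, viability of HEK 293T cells stably carrying SBE-bla is quantified by ATP luminescence following 5 hr compound treatment.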

Experiment [17] can be described thus: qHTS assay to identify small molecule agonists of the TGF-beta/Smad signaling pathway (AID 1346859; active = well fitted activation curve with a large enough effect in the signal ratio in the repeat runs, not every such curve was filed as active; the % refers to the signal ratio; note: series mostly up to about 77 µM). In short, it runs like this:
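SBE-bla HEK 293T, 4,000 cells/well, plated o/n; cpd in DMSO, 5 hr, 37 C/5% CO2; B/G FRET substrate 2 hr RT; ex 405, em 460/530 nm.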

Experiment [18] concerns the target Thyrotropin-releasing hormone receptor (Homo sapiens) (UniProt P34981). Briefly: qHTS assay to identify small molecule antagonists of the thyrotropin-releasing hormone receptor (TRHR) signaling pathway (AID 1346877; active = well fitted inhibition curve with a large enough effect in the repeat runs, not every such curve was filed as active; note: series mostly up to about 51 µM). The essentials:
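Intracellular calcium fluorescence, read kinetically every second over 3 min, reports TRH-evoked signalling in HEK293 cells carrying TRHR. Test compounds were added 5 min ahead of a 1 nM TRH challenge.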

The nature of experiment [19]: qHTS assay to identify small molecule agonists of the progesterone receptor (PR) signaling pathway - cell viability counter screen (AID 1346799; calls by dose curve; note: nearly all actives have a fitted effect of over 45% in size). The essentials: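 Luminescence from CellTiter-Glo, added after the beta-lactamase FRET read in the same wells, gave cytotoxicity in PR-UAS-bla HEK293T cells treated with compounds for 16 hr at 37C.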
The target in experiment [20] is Androgen receptor (Homo sapiens) (UniProt P10275). Description: qHTS assay to identify small molecule agonists of the androgen receptor (AR) signaling pathway in the presence of an antagonist (AID 1259381; calls by dose curve; note: nearly all actives have a fitted effect of over 15% in size). In short, it runs like this: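 MDA-kb2 cells, 3,000/well, rested 5hr at 37C/0% CO2 → nilutamide 3.0uM final or buffer → compounds, 15 conc. → 16hr at 37C → ONE-Glo, 30min RT → luminescence.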
Sequence of Androgen receptor (Homo sapiens) (P10275 whole entry, looked up): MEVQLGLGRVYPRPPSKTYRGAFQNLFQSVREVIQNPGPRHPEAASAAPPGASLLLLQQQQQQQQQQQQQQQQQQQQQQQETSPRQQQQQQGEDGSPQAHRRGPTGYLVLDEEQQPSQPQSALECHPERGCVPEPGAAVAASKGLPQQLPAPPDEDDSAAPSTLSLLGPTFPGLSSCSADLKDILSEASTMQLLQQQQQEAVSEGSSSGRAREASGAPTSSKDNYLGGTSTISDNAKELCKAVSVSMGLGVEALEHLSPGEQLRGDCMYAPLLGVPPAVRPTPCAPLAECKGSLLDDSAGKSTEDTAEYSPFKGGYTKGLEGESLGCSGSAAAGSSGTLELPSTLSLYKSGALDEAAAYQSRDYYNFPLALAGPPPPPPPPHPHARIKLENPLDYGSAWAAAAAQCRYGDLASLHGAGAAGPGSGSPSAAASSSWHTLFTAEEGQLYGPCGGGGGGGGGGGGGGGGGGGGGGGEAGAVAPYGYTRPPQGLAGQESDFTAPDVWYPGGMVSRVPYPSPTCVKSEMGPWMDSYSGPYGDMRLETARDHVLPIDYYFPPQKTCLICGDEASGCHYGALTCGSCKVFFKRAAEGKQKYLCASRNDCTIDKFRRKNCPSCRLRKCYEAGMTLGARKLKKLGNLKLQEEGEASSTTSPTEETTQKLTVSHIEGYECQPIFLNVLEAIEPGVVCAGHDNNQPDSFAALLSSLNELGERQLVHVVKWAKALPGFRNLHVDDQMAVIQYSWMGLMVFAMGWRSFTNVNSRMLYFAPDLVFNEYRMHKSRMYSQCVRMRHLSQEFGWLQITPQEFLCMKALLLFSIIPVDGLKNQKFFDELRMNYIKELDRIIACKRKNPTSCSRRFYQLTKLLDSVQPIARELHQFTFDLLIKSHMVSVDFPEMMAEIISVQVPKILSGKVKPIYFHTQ

Sequence of Thyrotropin receptor (Homo sapiens) (P16473 whole entry, looked up): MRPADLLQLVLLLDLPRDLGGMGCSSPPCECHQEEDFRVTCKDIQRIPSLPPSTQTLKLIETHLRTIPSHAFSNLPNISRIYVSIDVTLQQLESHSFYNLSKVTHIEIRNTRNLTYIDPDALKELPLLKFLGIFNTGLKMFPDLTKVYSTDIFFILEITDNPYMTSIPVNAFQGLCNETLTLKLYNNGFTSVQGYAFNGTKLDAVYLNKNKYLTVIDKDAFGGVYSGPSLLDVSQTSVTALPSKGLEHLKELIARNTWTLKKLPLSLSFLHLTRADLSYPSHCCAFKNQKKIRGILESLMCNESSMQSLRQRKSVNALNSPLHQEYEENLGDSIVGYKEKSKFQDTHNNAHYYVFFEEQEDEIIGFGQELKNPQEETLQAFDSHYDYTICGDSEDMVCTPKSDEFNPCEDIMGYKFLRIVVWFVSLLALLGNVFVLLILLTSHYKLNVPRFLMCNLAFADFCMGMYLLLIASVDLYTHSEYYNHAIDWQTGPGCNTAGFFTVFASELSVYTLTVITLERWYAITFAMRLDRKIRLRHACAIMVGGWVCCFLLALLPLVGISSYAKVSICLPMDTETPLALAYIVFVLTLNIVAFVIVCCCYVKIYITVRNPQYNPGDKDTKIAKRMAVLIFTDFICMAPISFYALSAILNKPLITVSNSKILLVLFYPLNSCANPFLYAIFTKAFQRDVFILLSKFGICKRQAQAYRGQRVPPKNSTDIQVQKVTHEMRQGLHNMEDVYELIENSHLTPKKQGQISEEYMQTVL
Sequence of Estrogen receptor (Homo sapiens) (P03372 whole entry, looked up): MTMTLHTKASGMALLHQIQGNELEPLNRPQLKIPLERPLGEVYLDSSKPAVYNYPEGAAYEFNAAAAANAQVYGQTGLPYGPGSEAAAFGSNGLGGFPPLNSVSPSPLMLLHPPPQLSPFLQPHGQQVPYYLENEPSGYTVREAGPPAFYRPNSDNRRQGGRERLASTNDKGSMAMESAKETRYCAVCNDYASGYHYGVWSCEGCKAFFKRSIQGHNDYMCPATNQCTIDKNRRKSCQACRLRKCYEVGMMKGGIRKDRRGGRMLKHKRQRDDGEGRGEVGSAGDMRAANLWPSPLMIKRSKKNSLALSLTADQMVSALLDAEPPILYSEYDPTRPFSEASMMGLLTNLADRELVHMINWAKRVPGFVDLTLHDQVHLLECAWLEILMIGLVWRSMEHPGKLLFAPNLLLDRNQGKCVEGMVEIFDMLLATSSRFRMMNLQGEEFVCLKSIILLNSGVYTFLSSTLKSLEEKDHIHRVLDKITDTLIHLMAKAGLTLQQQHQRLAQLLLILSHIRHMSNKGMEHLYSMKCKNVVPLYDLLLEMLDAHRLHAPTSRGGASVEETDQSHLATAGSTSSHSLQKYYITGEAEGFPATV
Sequence of Thyrotropin-releasing hormone receptor (Homo sapiens) (P34981 whole entry, looked up): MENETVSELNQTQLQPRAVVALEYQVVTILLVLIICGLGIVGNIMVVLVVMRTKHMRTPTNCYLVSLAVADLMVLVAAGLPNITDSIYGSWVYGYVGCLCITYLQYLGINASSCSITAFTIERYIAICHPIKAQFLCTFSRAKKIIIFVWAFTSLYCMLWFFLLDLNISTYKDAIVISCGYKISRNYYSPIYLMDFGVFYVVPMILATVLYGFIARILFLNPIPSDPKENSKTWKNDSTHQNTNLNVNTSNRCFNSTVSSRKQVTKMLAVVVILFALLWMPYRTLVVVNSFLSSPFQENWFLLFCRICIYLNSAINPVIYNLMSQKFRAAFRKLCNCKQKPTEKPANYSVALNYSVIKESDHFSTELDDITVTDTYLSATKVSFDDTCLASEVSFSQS
Sequence of Estrogen receptor beta (Homo sapiens) (Q92731 whole entry, looked up): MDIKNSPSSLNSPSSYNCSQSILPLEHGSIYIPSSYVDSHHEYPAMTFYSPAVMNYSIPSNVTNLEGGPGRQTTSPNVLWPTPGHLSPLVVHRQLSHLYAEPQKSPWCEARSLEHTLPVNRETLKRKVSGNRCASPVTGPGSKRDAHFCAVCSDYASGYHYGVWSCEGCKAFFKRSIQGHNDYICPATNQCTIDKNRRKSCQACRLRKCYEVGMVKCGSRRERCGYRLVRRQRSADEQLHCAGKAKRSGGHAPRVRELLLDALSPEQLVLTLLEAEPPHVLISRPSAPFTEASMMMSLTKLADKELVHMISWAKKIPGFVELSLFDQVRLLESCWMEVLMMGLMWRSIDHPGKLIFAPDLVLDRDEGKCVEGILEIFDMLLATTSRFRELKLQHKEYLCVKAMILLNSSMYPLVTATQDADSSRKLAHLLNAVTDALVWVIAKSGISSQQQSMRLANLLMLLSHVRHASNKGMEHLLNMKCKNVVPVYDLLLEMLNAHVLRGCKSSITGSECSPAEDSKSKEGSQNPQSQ
Sequence of Progesterone receptor (Homo sapiens) (P06401 whole entry, looked up): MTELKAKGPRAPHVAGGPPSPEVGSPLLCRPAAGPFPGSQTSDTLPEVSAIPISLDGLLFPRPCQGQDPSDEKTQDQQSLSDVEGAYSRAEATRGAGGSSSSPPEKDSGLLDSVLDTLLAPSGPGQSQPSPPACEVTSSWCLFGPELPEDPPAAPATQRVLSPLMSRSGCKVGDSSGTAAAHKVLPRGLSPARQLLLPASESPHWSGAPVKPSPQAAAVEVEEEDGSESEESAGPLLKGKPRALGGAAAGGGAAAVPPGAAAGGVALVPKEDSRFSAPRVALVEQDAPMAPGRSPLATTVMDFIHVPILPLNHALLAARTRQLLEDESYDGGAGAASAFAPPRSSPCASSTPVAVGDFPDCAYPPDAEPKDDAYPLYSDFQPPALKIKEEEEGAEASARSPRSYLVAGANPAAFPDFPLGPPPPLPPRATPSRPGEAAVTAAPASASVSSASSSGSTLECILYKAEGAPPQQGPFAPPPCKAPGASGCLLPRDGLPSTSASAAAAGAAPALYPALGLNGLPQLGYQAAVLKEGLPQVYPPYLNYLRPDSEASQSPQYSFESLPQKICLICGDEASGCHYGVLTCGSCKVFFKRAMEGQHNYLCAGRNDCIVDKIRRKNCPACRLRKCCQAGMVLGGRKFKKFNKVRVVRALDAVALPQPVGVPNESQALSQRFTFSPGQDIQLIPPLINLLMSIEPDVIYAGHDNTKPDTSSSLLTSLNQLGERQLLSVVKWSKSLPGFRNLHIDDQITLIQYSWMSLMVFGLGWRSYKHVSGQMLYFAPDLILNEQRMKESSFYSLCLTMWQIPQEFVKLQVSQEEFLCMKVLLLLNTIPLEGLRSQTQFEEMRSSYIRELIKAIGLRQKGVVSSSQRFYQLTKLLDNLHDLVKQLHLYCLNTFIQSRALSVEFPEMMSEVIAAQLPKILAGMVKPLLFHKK

As for `CCN(CC)CCNC(=O)c1cc(Cl)c(N)cc1OC`, the Potency entry in experiment [1], in experiment [2], in [3], in experiment [4], in experiment [5] and in [6] was “inactive” each time. Moreover, the Potency result in [7], in [8], in [9], in experiment [10], in [11] and in experiment [12] was “inactive” throughout. The Potency result in experiment [13], in experiment [14], in experiment [16] and in experiment [17] was “inactive” each time. Moreover, the call in experiment [15] and in [18] was inactive.

With `CCOCCC(=O)OCC`, the Potency entry in experiment [1], in [2], in experiment [3], in experiment [4], in [5] and in [6] was “inactive” each time. For the same compound, the Potency entry in experiment [7], in experiment [8], in experiment [11], in experiment [12], in experiment [13] and in experiment [14] was “inactive” throughout. Also, the Potency result in experiment [19], in experiment [16] and in experiment [17] was “inactive” in each case. Moreover, the compound was classed as inactive in experiment [15] and in experiment [18].

In the case of `CC1CCC(C(C)CS)CC1S` (centres undefined), the Potency entry in experiment [1], in [2], in [3], in [4], in experiment [5] and in experiment [6] was “inactive” in each case. Further, the Potency entry in [20], in [7], in experiment [9], in experiment [10], in [11] and in [12] was “inactive” throughout. In addition, the Potency result in experiment [13] and in experiment [14] was “inactive” in each case. The Potency in experiment [16] is 54.9 µM (active). Moreover, in [18], the outcome was inactive.

In the case of `CC(C)(C)CCCCCCOC(=O)c1ccccc1C(=O)OCCCCCCC(C)(C)C`, the Potency result in experiment [1], in experiment [2], in [3], in experiment [4], in experiment [5] and in [6] was “inactive” throughout. The Potency entry in experiment [7], in experiment [9], in experiment [10], in [11], in experiment [12] and in [13] was “inactive” each time. Also, the Potency entry in experiment [14], in experiment [19], in [16] and in experiment [17] was “inactive” in each case. Further, the compound was classed as inactive in experiment [15] and in experiment [18].

With `O=[N+]([O-])c1ccc2ncccc2c1`, the Potency result in experiment [1], in experiment [2], in experiment [3], in experiment [4], in [5] and in experiment [6] was “inactive” throughout. Also, the Potency result in [8], in [9], in experiment [10], in experiment [11], in experiment [12] and in [13] was “inactive” each time. The Potency entry in experiment [14], in experiment [19], in experiment [16] and in experiment [17] was “inactive” throughout. In addition, the outcome in [15] and in experiment [18] was inactive.

Consider `CC12CC3CC(C)(C1)CC(N)(C3)C2`, for which the Potency entry in [1], in [3], in experiment [4], in [5], in experiment [6] and in experiment [8] was “inactive” throughout. The Potency entry in experiment [9], in experiment [10], in experiment [11], in experiment [12], in [13] and in [14] was “inactive” throughout. Besides, the Potency entry in experiment [16] and in experiment [17] was “inactive” in each case. Besides, in [2], the Potency is 16.8 µM (active).

For the compound `ClC1=C(Cl)C1(Cl)Cl`, the Potency entry in [1], in experiment [2], in [3], in experiment [4], in experiment [5] and in experiment [6] was “inactive” in each case. Further, the Potency entry in [7], in [9], in experiment [10], in experiment [11], in experiment [12] and in experiment [13] was “inactive” throughout. The Potency entry in [14], in experiment [19], in experiment [16] and in experiment [17] was “inactive” throughout. In addition, the outcome in [15] and in [18] was inactive.

For `CCOC(=O)C(C)O` (centres undefined), the Potency result in experiment [1], in experiment [2], in experiment [3], in experiment [4], in experiment [5] and in [6] was “inactive” throughout. In addition, the Potency result in experiment [7], in experiment [8], in experiment [11], in experiment [12], in experiment [13] and in experiment [14] was “inactive” each time. Moreover, the Potency entry in experiment [19] and in [17] was “inactive” throughout.
